Source: the supplement of paper PMC11732987, “Enantioselective OTUD7B fragment discovery through chemoproteomics screening and high-throughput optimisation” (Communications Chemistry, 2025)

Experiments:
Assay in all cases: log2 ratio of Biotin-Ahx-Ub-VS probe labelling (fragment/DMSO); higher = less target engagement (more negative = stronger competition), active = hit call of the paper (q ≤ 0.05, log2 ratio ≤ -1)
Conditions in all cases: compound concentration: 200 uM; treatment time: 3 h
[1] = molecular target: T1, USP19 (UniProt O94966)
T1 sequence (whole entry): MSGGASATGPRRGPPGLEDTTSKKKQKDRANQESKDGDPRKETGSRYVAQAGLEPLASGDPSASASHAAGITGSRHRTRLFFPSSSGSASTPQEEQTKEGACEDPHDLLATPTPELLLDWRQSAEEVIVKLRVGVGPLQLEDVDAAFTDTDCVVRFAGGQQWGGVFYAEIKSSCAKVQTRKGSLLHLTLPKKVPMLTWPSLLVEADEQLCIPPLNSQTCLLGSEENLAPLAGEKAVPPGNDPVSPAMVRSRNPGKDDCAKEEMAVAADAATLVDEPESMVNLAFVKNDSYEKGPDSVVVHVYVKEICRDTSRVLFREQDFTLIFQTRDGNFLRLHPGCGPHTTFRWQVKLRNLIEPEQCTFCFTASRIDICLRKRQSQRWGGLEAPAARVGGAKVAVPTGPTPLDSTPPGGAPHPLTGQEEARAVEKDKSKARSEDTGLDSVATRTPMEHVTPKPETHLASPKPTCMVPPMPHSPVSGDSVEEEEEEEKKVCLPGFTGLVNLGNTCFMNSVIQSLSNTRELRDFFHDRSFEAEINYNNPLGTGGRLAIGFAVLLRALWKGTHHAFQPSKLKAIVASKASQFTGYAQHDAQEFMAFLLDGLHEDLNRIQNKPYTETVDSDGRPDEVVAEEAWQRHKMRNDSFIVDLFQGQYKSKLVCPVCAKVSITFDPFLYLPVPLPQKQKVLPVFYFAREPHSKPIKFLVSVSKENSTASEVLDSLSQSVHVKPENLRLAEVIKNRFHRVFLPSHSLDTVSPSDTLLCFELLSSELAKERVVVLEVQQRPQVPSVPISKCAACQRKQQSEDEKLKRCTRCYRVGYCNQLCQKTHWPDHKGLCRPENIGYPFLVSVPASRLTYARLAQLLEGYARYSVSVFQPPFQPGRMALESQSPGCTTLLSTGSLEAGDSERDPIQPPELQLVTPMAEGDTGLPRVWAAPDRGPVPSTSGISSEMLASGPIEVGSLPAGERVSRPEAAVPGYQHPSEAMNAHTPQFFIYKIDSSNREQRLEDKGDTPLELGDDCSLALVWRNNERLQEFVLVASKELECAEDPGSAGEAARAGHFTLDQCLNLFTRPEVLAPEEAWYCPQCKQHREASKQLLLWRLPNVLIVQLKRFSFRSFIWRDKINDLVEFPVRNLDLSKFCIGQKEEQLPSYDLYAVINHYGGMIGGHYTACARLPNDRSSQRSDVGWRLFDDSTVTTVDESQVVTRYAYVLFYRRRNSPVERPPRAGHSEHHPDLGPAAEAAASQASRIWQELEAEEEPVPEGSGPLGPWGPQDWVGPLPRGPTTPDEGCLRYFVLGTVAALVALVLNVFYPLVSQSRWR
Summary of the method: (§1)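 HEK293T lysate, 495 µg per sample in Tris/CHAPS/IGEPAL buffer with protease inhibitors, was treated in triplicate with fragment at 200 µM or vehicle for 3 h and then with Biotin-Ahx-Ub-VS at 0.5 µM final for 1 h. Labelled DUBs were NeutrAvidin-enriched, digested with LysC and trypsin, and run by diaPASEF LC-MS/MS. Spectronaut label-free quantities were global-median-normalised, and values are average log2 fragment/vehicle ratios by unpaired t-test on proteins with ≥2 unique peptides.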

[2] = molecular target: T2, USP22 (UniProt Q9UPT9)
T2 sequence (whole entry): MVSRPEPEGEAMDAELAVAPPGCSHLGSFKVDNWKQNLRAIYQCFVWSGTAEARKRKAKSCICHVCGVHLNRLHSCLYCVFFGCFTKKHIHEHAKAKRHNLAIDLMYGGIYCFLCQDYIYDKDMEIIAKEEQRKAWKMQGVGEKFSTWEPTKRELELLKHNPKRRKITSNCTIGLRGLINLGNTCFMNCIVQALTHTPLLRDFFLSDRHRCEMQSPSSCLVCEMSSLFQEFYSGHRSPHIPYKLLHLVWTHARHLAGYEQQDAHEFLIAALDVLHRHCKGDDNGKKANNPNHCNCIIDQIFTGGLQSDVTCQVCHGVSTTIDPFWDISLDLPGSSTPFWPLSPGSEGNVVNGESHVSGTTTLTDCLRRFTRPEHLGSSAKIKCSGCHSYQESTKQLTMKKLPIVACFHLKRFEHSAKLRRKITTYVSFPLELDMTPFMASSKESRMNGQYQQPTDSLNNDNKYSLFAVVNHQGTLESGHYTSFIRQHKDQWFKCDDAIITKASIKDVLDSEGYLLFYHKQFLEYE
Summary of the method: as §1

[3] = molecular target: USP24 (UniProt Q9UPU5)
Chain of USP24 (Q9UPU5 whole entry): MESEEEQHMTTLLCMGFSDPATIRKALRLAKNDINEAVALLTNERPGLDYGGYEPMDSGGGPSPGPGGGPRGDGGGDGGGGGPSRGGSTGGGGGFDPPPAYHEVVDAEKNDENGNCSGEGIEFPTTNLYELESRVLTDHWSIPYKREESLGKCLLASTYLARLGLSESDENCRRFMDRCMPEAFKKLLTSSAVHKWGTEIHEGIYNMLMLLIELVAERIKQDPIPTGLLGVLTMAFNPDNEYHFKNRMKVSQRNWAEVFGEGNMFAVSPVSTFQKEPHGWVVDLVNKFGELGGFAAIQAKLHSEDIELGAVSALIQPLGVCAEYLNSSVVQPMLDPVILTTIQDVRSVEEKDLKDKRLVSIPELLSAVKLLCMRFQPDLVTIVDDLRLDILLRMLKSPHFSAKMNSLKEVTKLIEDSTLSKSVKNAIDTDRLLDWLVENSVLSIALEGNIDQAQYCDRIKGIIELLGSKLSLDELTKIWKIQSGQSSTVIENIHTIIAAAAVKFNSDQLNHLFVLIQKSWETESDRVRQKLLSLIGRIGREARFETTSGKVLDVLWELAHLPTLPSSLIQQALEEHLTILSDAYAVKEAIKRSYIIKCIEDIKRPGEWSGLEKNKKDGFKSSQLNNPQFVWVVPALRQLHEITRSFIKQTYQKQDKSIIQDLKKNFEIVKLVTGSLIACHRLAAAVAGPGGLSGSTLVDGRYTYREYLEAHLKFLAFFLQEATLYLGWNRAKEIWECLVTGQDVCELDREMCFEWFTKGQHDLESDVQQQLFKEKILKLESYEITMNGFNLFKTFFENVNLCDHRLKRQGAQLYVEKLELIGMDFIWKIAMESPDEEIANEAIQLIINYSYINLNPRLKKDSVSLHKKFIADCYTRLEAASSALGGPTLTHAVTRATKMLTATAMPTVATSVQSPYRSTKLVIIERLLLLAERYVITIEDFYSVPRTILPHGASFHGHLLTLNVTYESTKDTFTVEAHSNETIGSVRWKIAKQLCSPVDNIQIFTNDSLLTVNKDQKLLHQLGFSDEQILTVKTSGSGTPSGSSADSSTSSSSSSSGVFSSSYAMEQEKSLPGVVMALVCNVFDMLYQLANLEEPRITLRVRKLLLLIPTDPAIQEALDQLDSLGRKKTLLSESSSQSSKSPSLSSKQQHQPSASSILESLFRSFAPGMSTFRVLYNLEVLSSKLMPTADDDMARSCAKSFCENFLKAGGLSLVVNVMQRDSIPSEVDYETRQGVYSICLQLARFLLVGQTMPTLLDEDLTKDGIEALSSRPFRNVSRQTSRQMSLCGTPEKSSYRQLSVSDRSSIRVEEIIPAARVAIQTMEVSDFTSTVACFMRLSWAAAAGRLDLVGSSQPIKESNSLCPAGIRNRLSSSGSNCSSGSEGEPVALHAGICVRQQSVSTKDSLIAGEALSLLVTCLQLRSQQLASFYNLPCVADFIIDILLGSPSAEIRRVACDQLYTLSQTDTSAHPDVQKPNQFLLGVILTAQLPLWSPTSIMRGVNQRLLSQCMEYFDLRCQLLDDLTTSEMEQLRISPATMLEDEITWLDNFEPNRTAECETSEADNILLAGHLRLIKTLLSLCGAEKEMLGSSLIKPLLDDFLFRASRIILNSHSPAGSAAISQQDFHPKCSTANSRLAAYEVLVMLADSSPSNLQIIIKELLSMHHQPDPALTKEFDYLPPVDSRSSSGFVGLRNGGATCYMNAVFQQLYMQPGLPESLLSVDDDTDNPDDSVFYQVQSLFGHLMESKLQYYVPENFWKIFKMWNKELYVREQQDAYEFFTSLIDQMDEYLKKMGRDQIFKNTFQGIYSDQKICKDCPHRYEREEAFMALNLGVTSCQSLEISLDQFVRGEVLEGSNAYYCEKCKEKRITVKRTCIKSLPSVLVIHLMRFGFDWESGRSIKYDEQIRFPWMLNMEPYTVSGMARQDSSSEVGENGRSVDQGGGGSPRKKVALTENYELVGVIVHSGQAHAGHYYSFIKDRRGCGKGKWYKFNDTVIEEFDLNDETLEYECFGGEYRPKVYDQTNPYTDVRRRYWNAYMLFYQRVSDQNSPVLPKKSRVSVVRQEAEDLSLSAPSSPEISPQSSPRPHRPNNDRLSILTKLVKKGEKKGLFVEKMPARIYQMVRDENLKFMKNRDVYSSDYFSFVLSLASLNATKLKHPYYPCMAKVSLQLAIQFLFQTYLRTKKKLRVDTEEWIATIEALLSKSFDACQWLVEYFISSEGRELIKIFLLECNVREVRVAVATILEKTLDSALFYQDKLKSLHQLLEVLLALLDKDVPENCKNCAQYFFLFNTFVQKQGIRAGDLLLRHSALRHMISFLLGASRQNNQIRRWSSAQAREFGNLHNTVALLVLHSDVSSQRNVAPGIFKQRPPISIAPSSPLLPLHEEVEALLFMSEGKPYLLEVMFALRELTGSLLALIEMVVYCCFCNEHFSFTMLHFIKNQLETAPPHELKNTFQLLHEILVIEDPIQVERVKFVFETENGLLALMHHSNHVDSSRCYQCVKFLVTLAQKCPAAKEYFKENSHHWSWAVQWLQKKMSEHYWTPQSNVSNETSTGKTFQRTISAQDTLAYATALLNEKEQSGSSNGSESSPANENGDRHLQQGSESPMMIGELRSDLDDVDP
Summary of the method: as §1

[4] = molecular target: T3, USP25 (UniProt Q9UHP3)
T3 sequence (whole entry): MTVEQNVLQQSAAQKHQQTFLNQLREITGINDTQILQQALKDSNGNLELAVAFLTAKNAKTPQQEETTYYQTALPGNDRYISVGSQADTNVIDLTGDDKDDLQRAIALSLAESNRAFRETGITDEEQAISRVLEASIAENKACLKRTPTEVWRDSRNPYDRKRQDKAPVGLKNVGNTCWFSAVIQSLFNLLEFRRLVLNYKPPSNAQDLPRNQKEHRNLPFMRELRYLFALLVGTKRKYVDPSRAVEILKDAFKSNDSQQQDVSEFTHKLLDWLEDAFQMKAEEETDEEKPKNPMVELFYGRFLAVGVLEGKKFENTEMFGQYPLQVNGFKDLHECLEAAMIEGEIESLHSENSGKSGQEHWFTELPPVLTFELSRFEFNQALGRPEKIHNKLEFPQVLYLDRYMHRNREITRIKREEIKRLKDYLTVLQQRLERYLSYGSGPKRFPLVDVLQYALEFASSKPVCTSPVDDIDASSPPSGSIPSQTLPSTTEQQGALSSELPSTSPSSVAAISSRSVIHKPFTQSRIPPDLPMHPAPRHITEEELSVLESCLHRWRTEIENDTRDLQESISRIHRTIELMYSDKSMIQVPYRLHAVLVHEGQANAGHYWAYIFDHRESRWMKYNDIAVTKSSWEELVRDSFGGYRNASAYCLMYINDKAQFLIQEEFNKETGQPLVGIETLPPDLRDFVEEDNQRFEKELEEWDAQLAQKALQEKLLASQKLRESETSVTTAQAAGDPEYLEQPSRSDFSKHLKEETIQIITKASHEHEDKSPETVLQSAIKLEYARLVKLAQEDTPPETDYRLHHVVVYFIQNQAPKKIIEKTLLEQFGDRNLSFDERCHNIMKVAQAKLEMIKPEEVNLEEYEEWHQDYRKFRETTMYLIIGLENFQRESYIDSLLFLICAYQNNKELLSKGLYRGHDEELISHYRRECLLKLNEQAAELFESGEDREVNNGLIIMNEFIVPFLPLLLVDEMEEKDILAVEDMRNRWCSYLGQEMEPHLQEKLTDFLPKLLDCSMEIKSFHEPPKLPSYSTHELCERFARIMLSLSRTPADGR
Summary of the method: as §1

[5] = molecular target: T4, USP28 (UniProt Q96RU2)
T4 sequence (whole entry): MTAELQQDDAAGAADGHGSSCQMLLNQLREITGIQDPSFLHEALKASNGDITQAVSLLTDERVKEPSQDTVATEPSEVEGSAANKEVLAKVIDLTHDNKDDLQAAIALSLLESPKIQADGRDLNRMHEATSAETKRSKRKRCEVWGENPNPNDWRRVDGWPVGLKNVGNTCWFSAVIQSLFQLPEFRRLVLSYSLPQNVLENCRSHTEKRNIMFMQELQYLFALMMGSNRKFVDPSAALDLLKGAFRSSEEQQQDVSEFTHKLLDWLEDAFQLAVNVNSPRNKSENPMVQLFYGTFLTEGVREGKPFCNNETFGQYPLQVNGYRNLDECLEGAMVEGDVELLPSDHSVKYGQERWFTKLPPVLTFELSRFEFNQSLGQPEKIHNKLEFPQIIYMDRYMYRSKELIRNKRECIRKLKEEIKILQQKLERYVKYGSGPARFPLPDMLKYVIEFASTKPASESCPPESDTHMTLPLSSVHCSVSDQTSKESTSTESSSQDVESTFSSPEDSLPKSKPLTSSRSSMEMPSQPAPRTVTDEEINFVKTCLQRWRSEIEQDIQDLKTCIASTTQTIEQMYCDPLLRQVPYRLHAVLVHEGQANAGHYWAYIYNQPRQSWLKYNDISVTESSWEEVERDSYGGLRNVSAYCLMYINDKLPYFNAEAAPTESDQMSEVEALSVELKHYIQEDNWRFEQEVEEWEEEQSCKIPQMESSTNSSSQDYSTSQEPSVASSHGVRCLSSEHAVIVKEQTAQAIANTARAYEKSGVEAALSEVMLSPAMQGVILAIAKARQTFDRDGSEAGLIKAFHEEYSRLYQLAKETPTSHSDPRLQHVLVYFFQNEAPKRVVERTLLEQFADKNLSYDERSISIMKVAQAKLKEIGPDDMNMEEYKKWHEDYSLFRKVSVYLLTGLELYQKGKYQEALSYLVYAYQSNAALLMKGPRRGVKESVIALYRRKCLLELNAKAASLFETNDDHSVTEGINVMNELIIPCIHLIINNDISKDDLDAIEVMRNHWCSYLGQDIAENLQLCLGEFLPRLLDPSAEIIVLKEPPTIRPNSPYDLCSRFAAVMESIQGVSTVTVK
Summary of the method: as §1

Measured: log2 ratio of Biotin-Ahx-Ub-VS probe labelling

O=C(CCl)N1CCC(c2noc3cc(F)ccc23)CC1
inactive: [1] -0.49 | [2] -0.492 | [3] -0.986 | [4] -0.302 | [5] -0.607
